Consider 38 compounds from the supplement of paper PMC9897528.

A number with no mark means an inactive call.
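Further: conidia screened in RPMI 1640 medium under 5% CO2, growth read by spectrophotometer, medium with 0.5% DMSO serving as the untreated reference.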

For this assay, the system named is Scedosporium aurantiacum CBS 136046. The experiment in a line: growth inhibition relative to DMSO control (OD600); higher = more antifungal activity, active = 80 or more; extreme values may be limits of the assay. As to conditions: 5 µM; 72 h; 37 °C.
As to `Cc1c[nH]c(=O)nc1NCc1ccccc1`, the growth inhibition is 10.8%.
As to `COc1ccc(C(C)(C)C)cc1NC(=O)C(=O)c1ccc(OCCN2CCOCC2)c2ccccc12`, the growth inhibition was 9.3%.
For the compound `COc1ccc(CNC(=O)C(NS(=O)(=O)c2ccc3nc(C)sc3c2)C(C)C)cc1` (stereo not drawn), the growth inhibition was 26.3%.
On to `COc1cc(NC(=O)CN2C(=O)NC(c3ccccc3)(c3ccccc3)C2=O)cc(OC)c1`, for which the growth inhibition is 0%.
Turning to `Cc1onc(-c2ccccc2Cl)c1C(=O)N[C@@H]1C(=O)N2[C@@H]1SC(C)(C)[C@@H]2C(=O)O`, the growth inhibition was 0.0225%.
`CC1(C)C[C@H]1C(=O)N/C(=C\CCCCSC[C@@H](N)C(=O)O)C(=O)O`: the growth inhibition was 4.68%.
In the case of `CCOc1ccc(/C=N/NC(=O)C2CC2c2ccc(C(C)(C)C)cc2)cc1OCC` (stereo not drawn), the growth inhibition is 18.4%.
With `CCOc1ccc(C(=O)NCCc2ccccc2)cc1`, the growth inhibition is 33.4%.
For the compound `CC1CCc2c(N3CCC(O)CC3)c(F)cc3c(=O)c(C(=O)O)cn1c23` (stereo not drawn), the growth inhibition is 16.2%.
To `CCc1cc(CCCOc2c(C)cc(-c3noc(C(F)(F)F)n3)cc2C)on1` belongs 7.39%; to `Nc1nc2c(ncn2COCCO)c(=O)[nH]1`, 11.1%; to `Nc1nnc(-c2ccc(Cl)cc2)s1`, 6.96%.
Regarding `CN(C)CCCOc1ccc(-c2ccc3ncc4c(c3c2)n(C2CCOCC2)c(=O)n4C)cn1`, the growth inhibition is 3.43%.
For `Cc1c(N)cccc1Cn1ccc(OCCc2cccs2)cc1=O`, the growth inhibition was 2.23%.
With `COc1c(F)c(F)cc2c(=O)c(C(=O)O)cn(C3CC3)c12` the figure was 43.8%.
With `Nc1nc(=O)[nH]cc1F`, the growth inhibition is 0.0511%.
Turning to `CC[C@@H](CO)NCCN[C@@H](CC)CO`, the growth inhibition was 11.4%.
`COc1cc(C(C(=O)NC2CCCCC2)N(C(=O)Cc2c[nH]c3ccccc23)c2ccc(C(C)C)cc2)cc(OC)c1OC` (stereo not drawn): the growth inhibition is 6.79%.
For `O=C(Cc1ccccc1F)Nc1nc2ccccc2[nH]1`, the growth inhibition was 23.9%.
In the case of `CCOc1noc2cc(OCCC3CCN(c4ccc(C)nn4)CC3)ccc12`, the growth inhibition is 37.3%.
As to `Cc1onc(-c2ccccc2)c1-c1ccc(S(N)(=O)=O)cc1`, the growth inhibition is 41.2%.
With `NC(=O)c1cnc2ccc(S(=O)(=O)c3ccccc3)cc2c1Nc1ccc(O)cc1` the figure was 32.1%; with `CCc1cc(Cc2cnc(N)nc2N)cc2c1N(C)CCC2C` (stereo not drawn), 16.8%.
Turning to `O=C(c1nc2c(C(F)(F)F)cc(C3CC3)cn2c1Cl)N1CCN([C@H]2CC[C@H](O)CC2)C(=O)C1`, the growth inhibition is 4.91%.
Turning to `CCOC(=O)/C=C/[C@H](C[C@@H]1CCNC1=O)NC(=O)[C@H](CC)n1cccc(NC(=O)c2cc(C)on2)c1=O`, the growth inhibition was 2%.
As to `NCC(=O)Nc1ccc(-n2nc(C(F)(F)F)cc2-c2ccc3c(ccc4ccccc43)c2)cc1`, the growth inhibition is 25.5%.
To `CCCC(=O)OCCc1ccccc1` belongs 0%.
Turning to `CCc1oc2ccccc2c1C(=O)c1ccc(O)cc1`, the growth inhibition was 35.1%.
In the case of `CNc1nc(=O)[nH]cc1F`, the growth inhibition is 2.45%.
`CN(C)[C@@H]1C(=O)C(C(N)=O)=C(O)[C@@]2(O)C(=O)C3=C(O)c4c(O)c(NC(=O)CN5CCCC5)cc(F)c4C[C@H]3C[C@@H]12`: the growth inhibition was 0%.
To `Cc1nc(-c2ccc(C3N(C)c4ccc(F)cc4C(=O)N3c3ccccc3)s2)cs1` (stereo not drawn) belongs 15%; to `O=[N+]([O-])c1ccc2c(CCc3c[nH]c4ccccc34)c[nH]c2c1`, 48.7%.
On to `COc1nc2ccc(Br)cc2cc1[C@@H](c1ccccc1)[C@@](O)(CCN(C)C)c1cccc2ccccc12`, for which the growth inhibition was 43.6%.
Turning to `CCOCc1nc2c(N)nc3ccccc3c2n1CC(C)(C)O`, the growth inhibition is 14.6%.
As for `O=C(N[C@H](Cc1cccc2ccccc12)C(=O)NCCc1c[nH]cn1)C1Cc2ccccc2C1`, the growth inhibition is 2.31%.
For `CC(C)(C)c1ccc(C(=O)NC(=O)N2CCCc3ccccc32)cc1`, the growth inhibition was 0.0285%.
With `CCc1nc2ccccn2c1C(=O)NCc1ccccc1`, the growth inhibition was 13%.
Consider `O=P(O)(O)C(CCCc1cccc(Oc2ccccc2)c1)S(=O)(=O)O` (stereo not drawn), for which the growth inhibition was 2.84%.
